Drawing on PubChem BioAssay (NCI), this text covers growth inhibition for 39 compounds.

SMILES strings stand for the structures. This is part of a sample that, as a whole, favours compounds with a hit. Of some 79,000 tested, about 15% had one in any assay. Unmarked numbers belong to inactive results. Activity calls are given as the source filed them. Cut-off read from the data, not from the text of the source: active = growth inhibition above about 70%; inactive = the rest.

The first assay in a line: NCI Yeast Anticancer Drug Screen. Data for the mgt1 strain (AID 153). Particulars: S. cerevisiae mgt1 mutant growth inhibition; at 100.0 µM; active compounds read high. Put shortly:
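Vehicle-normalized growth inhibition is determined in mgt1 yeast, a strain selected for a defined alteration in DNA repair or cell cycle control.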
Turning to `C=CC(C)(O)CCC1C(=C)C(O)CC2C(C)(C)CCCC12C` (stereo unspecified), the growth inhibition is 66%.
For the compound `S=C(Nc1ccc(Cl)c(Cl)c1)SCc1ccc2c(c1)OCO2`, the growth inhibition was 97% (active).
On the same count and under the same terms, the same measure for `COc1cc(C2C3=C(COC3=O)Oc3cc4c(cc32)OCO4)ccc1O` (stereo unspecified): 30%.
`S=C(Nc1ccc(Cl)cc1)SC1CCCCC1`: the growth inhibition was 99% (active).
Same read-out and setting: as for `Nc1nc(-c2cccnc2)cc(-c2cc(-c3cccnc3)nc(N)n2)n1`, the figure is 3%.
Still for that read-out and setting: as for `COC1=CC(=O)C2C(C1=O)C(c1ccc(Cl)cc1)[C@@H]2C` (stereo partly specified), the figure is 99% (active); as for `c1ccc(-c2nc3cccnc3s2)cc1`, -11%; as for `O=[N+]([O-])c1cc(CCl)ccc1CCl`, 97% (active).
On the same count and under the same terms, the same measure for `COc1ccc(/C=C2\SC(=S)N(/C=C/c3nc4ccccc4[nH]c3=O)C2=O)cc1OC`: 94% (active); for `CCCN(CCC)CC(O)c1cc(-c2ccc(Cl)cc2)nc2c(C)c(Cl)ccc12` (stereo unspecified): 96% (active); for `O=C(Nc1ccccc1)OCCc1ccc(Cl)c(Cl)c1`: 37%.
As to `CC(O)C(O)C(O)C(/C=N\Nc1ccccc1)=N/Nc1ccccc1` (stereo unspecified), the growth inhibition is 99% (active).
On the same count and under the same terms, the same measure for `C#CCCCc1ccccc1`: 91% (active); for `CC(=O)Cc1ccc[cH-]1.[Fe+2].c1cc[cH-]c1`: 20%; for `Cc1cc(I)ccc1N`: 85% (active).
For `FC(F)(F)c1cc(NC(=S)N2c3ccccc3-n3cccc3C2c2cccnc2)cc(C(F)(F)F)c1` (stereo unspecified), the growth inhibition is -17%.
On the same count and under the same terms, the same measure for `CC(C)(CN1CCCCC1)C(=O)CC(SCCS(=O)(=O)O)c1ccc(Br)cc1` (stereo unspecified): 59%; for `C[Si](C)(C)CNC(=O)OCc1ccccc1`: 12%; for `CC(C(=O)N1C(=O)N(C(=O)[C@H](C)C(O)c2ccccc2)[C@H](c2ccccc2)[C@H]1c1ccccc1)[C@@H](O)c1ccccc1` (stereo partly specified): 59%.
On the same count and under the same terms, the same measure for `Oc1cccc2c(Cl)ccnc12`: 98% (active).
Same read-out and setting: the same measure for `O=C1C=CC(=C(c2ccccc2)c2ccccc2)c2ccccc21`: 2%; for `S=C(S)NN1CCOCC1`: 18%.

The nature of another assay: NCI Yeast Anticancer Drug Screen. Data for the rad50 strain (AID 155).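 Note: 0% = growth of vehicle-only cultures of the same strain.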 Particulars: S. cerevisiae rad50 strain growth inhibition; at 1.2 µM; active compounds read high. Put shortly: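 Relative growth inhibition (compound vs vehicle) was measured in yeast with a defined repair-gene alteration.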
For the compound `C/C(=N\NC(=S)SCc1ccccc1)c1ccccn1`, the growth inhibition is 17%.
On to `CC[C@@]1(O)C(=O)OCc2c1cc1n(c2=O)Cc2cc3c(N)cccc3nc2-1`, for which the growth inhibition was 70% (active).
On the same count and under the same terms, as for `CN(C)c1ccc(Sc2ccc3nc(N)nc(N)c3c2)cc1`, the figure is -18%; as for `CC(=O)OCCOCNC(=S)N/N=C(\C)c1cnccn1`, 13%.
Still for that read-out and setting: as for `COc1ccc(C2c3cc4c(cc3OC(C)(O)C2C)OCO4)c(OC)c1` (stereo unspecified), the figure is 0%; as for `COc1cc(C2SCC(=O)N2c2ccc(-c3ccc(-n4c(-c5ccccc5)nc5ccccc5c4=O)cc3)cc2)cc(OC)c1OC` (stereo unspecified), -2%.
Still for that read-out and setting: the same measure for `COc1ccc(Br)c(C(=O)Sc2nnnn2-c2cccc(Cl)c2)c1`: 2%.
Take `O=C(NNc1ccnc2cc(Cl)ccc12)/C(=C\c1ccccc1Cl)NC(=O)c1ccccc1`: the growth inhibition was -1%.
On the same count and under the same terms, the same measure for `CSC(=S)Nc1cccc(C)n1`: -25%; for `O=C(/C=C\c1ccc(Cl)cc1Cl)c1cccs1`: -1%.
The same measure, in the same setting: the same measure for `COc1ccc(-c2cn(-c3ccc(I)cc3)c3ncnc(N)c23)cc1`: -2%; for `CN(C)c1ccc(C(C#N)=C(C#N)C#N)cc1`: -2%.
On the same count and under the same terms, as for `COc1cc(/C=C2\CCc3ccccc3C2=O)cc(OC)c1OC`, the figure is 6%; as for `CC(C)/C(Cl)=N\OC(=O)Nc1cccc(Cl)c1`, -2%; as for `CC1(C)[C@@H]2CC[C@]1(C)[C@H](OC(=O)CSC#N)C2`, 1%.
For the compound `NNC(=O)CCc1ccc2ccc3ccccc3c2c1`, the growth inhibition was 0%.
Take `COc1ccc(/C(C)=N/OC(=O)c2c(-c3ccccc3Cl)noc2C)cc1CN1CCOCC1`: the growth inhibition is -39%.
On the same count and under the same terms, as for `C=CC(C)(O)CCC1C(=C)C(O)CC2C(C)(C)CCCC12C` (stereo unspecified), the figure is 15%.
Same read-out and setting: the same measure for `S=C(Nc1ccc(Cl)c(Cl)c1)SCc1ccc2c(c1)OCO2`: -4%; for `COc1cc(C2C3=C(COC3=O)Oc3cc4c(cc32)OCO4)ccc1O` (stereo unspecified): 0%; for `S=C(Nc1ccc(Cl)cc1)SC1CCCCC1`: -4%.
The same measure, in the same setting: as for `Nc1nc(-c2cccnc2)cc(-c2cc(-c3cccnc3)nc(N)n2)n1`, the figure is 0%; as for `COC1=CC(=O)C2C(C1=O)C(c1ccc(Cl)cc1)[C@@H]2C` (stereo partly specified), 2%.
Consider `c1ccc(-c2nc3cccnc3s2)cc1`, for which the growth inhibition was 2%.
Still for that read-out and setting: as for `O=[N+]([O-])c1cc(CCl)ccc1CCl`, the figure is 7%; as for `COc1ccc(/C=C2\SC(=S)N(/C=C/c3nc4ccccc4[nH]c3=O)C2=O)cc1OC`, -2%; as for `CCCN(CCC)CC(O)c1cc(-c2ccc(Cl)cc2)nc2c(C)c(Cl)ccc12` (stereo unspecified), -3%.
On the same count and under the same terms, as for `O=C(Nc1ccccc1)OCCc1ccc(Cl)c(Cl)c1`, the figure is -2%.
On to `CC(O)C(O)C(O)C(/C=N\Nc1ccccc1)=N/Nc1ccccc1` (stereo unspecified), for which the growth inhibition is 5%.
On the same count and under the same terms, the same measure for `C#CCCCc1ccccc1`: -48%; for `CC(=O)Cc1ccc[cH-]1.[Fe+2].c1cc[cH-]c1`: 12%.
On the same count and under the same terms, as for `Cc1cc(I)ccc1N`, the figure is -31%; as for `FC(F)(F)c1cc(NC(=S)N2c3ccccc3-n3cccc3C2c2cccnc2)cc(C(F)(F)F)c1` (stereo unspecified), -13%.
The same measure, in the same setting: the same measure for `CC(C)(CN1CCCCC1)C(=O)CC(SCCS(=O)(=O)O)c1ccc(Br)cc1` (stereo unspecified): -2%; for `C[Si](C)(C)CNC(=O)OCc1ccccc1`: 1%.
Regarding `CC(C(=O)N1C(=O)N(C(=O)[C@H](C)C(O)c2ccccc2)[C@H](c2ccccc2)[C@H]1c1ccccc1)[C@@H](O)c1ccccc1` (stereo partly specified), the growth inhibition was -7%.
For the compound `Oc1cccc2c(Cl)ccnc12`, the growth inhibition is 43%.
Same read-out and setting: as for `O=C1C=CC(=C(c2ccccc2)c2ccccc2)c2ccccc21`, the figure is 7%.
Still for that read-out and setting: the same measure for `S=C(S)NN1CCOCC1`: 87% (active).
